# Laboratory results published in the supplement of paper PMC3334620.
# Whole data set: some 33,000 sequences, median “E-score (-0.5 to 0.5)” near -8e-05, cut for the highest 2% near 0.23. This is one part of a sample in which the highest values are shown more often than they occur.
# Target: T1, Nrg2 (UniProt P38082)
# T1 sequence: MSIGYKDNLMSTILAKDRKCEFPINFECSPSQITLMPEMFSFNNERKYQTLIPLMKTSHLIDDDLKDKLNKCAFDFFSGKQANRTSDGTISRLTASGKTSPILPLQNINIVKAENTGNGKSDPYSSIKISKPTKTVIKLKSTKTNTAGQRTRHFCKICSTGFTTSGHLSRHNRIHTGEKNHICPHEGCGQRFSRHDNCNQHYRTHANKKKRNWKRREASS
# Assay: PBM E-score (8-mer binding enrichment) (E-score (-0.5 to 0.5)); higher = stronger / more preferred TF binding
# Settings: protein concentration: 100 nM; construct: GST-full length
# Method in brief: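 GST-tagged yeast TFs (full-length or DNA-binding domain) were made by PURExpress in vitro transcription/translation and applied at about 100-200 nM to universal all-10-mer Agilent arrays. The arrays were made double-stranded by primer extension, on fresh or once-stripped slides. Bound protein was detected with fluorescent anti-GST, and scans were normalised with masliner. Each ungapped eight-base word, pooled with its reverse complement, received an E-score (modified Wilcoxon-Mann-Whitney statistic) from the Universal PBM Analysis Suite.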
row,Sequence,PBM E-score
1,CGCGGGGC,0.0564
2,ATATGATA,0.249
3,TCAGACAA,0.0781
4,AGATTATA,0.0559
5,AGTATGAC,0.0675
6,ATGTCCGG,0.0983
7,ACGCGCGT,0.17
8,CAACAAAC,0.0713
9,GACAATAC,0.232
10,GTATCATA,0.251
11,GTTAACAA,0.254
12,AAAGTTGT,0.297
13,ACATCAAT,0.079
14,AAGGGTTA,0.076
15,ACACTAAA,0.271
16,CGGACGAA,0.233
17,AGGGACGG,-0.0133
18,ATGGTTCG,0.109
19,CCCTTACG,-0.128
20,CGTTTCAC,-0.00605
21,ACTACAGG,0.237
22,TGACCCCA,0.0468
23,GGCGACAA,-0.0104
24,GCCGCATA,0.231
25,ATACAACG,0.0553

row,Sequence,PBM E-score
1,AGGCGCGC,0.0865
2,GAAGGCAC,0.0779
3,CGGGATGC,-0.163
4,AGGGTCAT,0.132
5,ATTGGTCA,0.0477
6,AAGACCCG,0.0509
7,TATAAGAA,0.12
8,GTGGAATA,-0.013
9,GATTCGCA,0.121
10,ACCGTTAC,-0.118
11,GGGCCCAC,0.203
12,ACGAAGCC,-0.0825
13,CTGCGCGC,0.306
14,GAACAGAA,0.0366
15,ACTTTAAA,0.0738
16,AGGGTTAC,-0.14
17,CCCACAAG,-0.0136
18,ATTAGTCG,0.143
19,ATTGATAG,-0.0275
20,AAGATCGT,0.0712
21,AACTGCAG,-0.0636
22,ACGGAAAA,0.0488
23,GGCATGCA,-0.113
24,ATACATAA,0.0727
25,AGCTAGCA,-0.191

row,Sequence,PBM E-score
1,ATGGGTCC,0.0519
2,ACTCCCGG,-0.0764
3,CGGTGAAG,-0.222
4,ACAGGGAC,0.339
5,ATATATAA,0.24
6,AATGCGAG,0.107
7,GGAAATCA,-0.049
8,CATATAAG,0.0579
9,AATGCACC,0.0152
10,CAGATATC,0.133
11,ACAGGGAT,0.295
12,GTAAGATA,0.0912
13,CATCTCAG,0.23
14,GAGCGCGA,0.196
15,AAGGGTCA,0.149
16,ATTACAGA,0.0258
17,ATTGTGCG,-0.0707
18,CTCGATAC,0.245
19,GCTGATAC,-0.0795
20,AGAGCCCC,-0.139
21,CTAACTAA,-0.0143
22,AACAAATT,0.251
23,ACTACCTG,0.0949
24,CCTTCACC,-0.0756
25,AGTATTAA,0.219

row,Sequence,PBM E-score
1,AGCCGGAG,0.023
2,CTAGTACA,0.0576
3,CAAAGAAA,0.0775
4,GGTGGGGA,0.265
5,AACCCTTA,0.235
6,ATAGTAAA,0.203
7,GAACAATC,0.0696
8,CTACTATC,0.247
9,AGTCAGTC,-0.127
10,ATCTGAGG,0.0579
11,CATGGCCA,-0.042
12,CTTAAAAC,0.0325
13,TATAAATA,0.255
14,CGTCGCCC,-0.282
15,ATAGTAAT,0.234
16,ACAAGGAC,-0.0546
17,ACATGCTC,0.00619
18,AACCTGAT,0.0634
19,ATTCGTTG,0.239
20,CGCGGGGA,0.165
21,AGGGGTCA,0.128
22,ACATATAA,0.211
23,ATGGGGTA,0.127
24,AACAATAC,0.202
25,ACGACTAT,0.0778

row,Sequence,PBM E-score
1,AAGACGGT,-0.161
2,CGGCTTGA,-0.0482
3,CTTAGTTA,0.0769
4,AGACCAAT,-0.00568
5,CGCCCGCC,0.085
6,CACAATAC,0.173
7,CGGAGGCA,-0.134
8,ATCCCGCC,0.0743
9,GCCCTGCA,0.044
10,AACAAATG,0.0558
11,CTATAGGA,-0.0776
12,CTGCTTTC,0.104
13,AAACAGTG,0.167
14,AACCAGGG,0.176
15,TCCAGGGA,0.242
16,GGGACAAA,0.11
17,CGCGCGGA,0.227
18,CAAATCTA,0.101
19,ATGCGCGC,0.23
20,TATTAAAA,0.262
21,GCTCCAAA,-0.202
22,TATCGAAA,0.255
23,CAAGGGTG,0.0522
24,CATCAGGC,-0.00739
25,ATTAGTAC,0.14

row,Sequence,PBM E-score
1,ACCCCTAG,0.153
2,AAAGCCCG,-0.147
3,ACCGCGGG,0.171
4,CCATAGTA,0.0238
5,CAGCAGCC,0.0863
6,GGGCCCCC,-0.279
7,GTCTTTTA,-0.195
8,ATTTATCA,0.225
9,CTTGCGTC,-0.00183
10,GGAACTCC,0.0233
11,ATAATAAA,0.224
12,GGAACAAA,0.263
13,AGAATCAA,0.103
14,CAACCCTG,0.252
15,CTGTAACC,0.108
16,CGACCCTA,0.109
17,TGCTTGAA,0.0462
18,ACTAAGGG,0.0502
19,GACCCCTA,0.151
20,CATGCGCA,0.164
21,AATTGGGG,-0.0654
22,AAGGGTTG,0.167
23,AGATCAAA,0.0337
24,ATCAGAAA,-0.042
25,CTATCGAC,-0.166

row,Sequence,PBM E-score
1,GTGCATCA,0.129
2,GGCGACCA,-0.146
3,ATTTATCG,0.0781
4,ACGTGGCT,-0.0848
5,ATTAGTTG,0.256
6,CTCCAACA,0.0834
7,ATCAAAAA,0.237
8,GTGATGAA,0.0611
9,CTGGTTCC,0.158
10,AGTAATAG,0.247
11,GCCGAGGC,0.177
12,ACCTCGCG,0.116
13,CCCCTGCG,-0.0622
14,CAAGCGCC,-0.196
15,GCCCAAGC,0.106
16,CAAGTTGG,0.225
17,AGGAACGG,0.0417
18,AATTAATG,0.182
19,AAGTATGA,0.0335
20,CTCGGTCA,-0.0604
21,CAACAGGG,0.312
22,CATTAAAA,0.252
23,GCTATATA,0.0573
